High-throughput results deposited in PubChem BioAssay by National Center for Advancing Translational Sciences (NCATS).
SW480 rerep: A quantitative high throughput screen for small molecules that induce DNA re-replication in SW480 colon adenocarcinoma cells; SW480 DNA re-replication, Hoechst DNA content imaging, 48 h; Potency, µM (titrated, usually from 46.1 µM), inactives show at the top dose re-replication activation, most hits filed as activators; 340,000 tested, 1.8% active; further: % of control where 0% means no effect; nearly all actives have a fitted effect of over 55% in size
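250 cells/well; 23 nL cpd via pin tool; 48 hr, 37 C, 5% CO2; Hoechst 40 min; imager read of total nuclear intensity, ex 405/em 500-530 nm.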
MCF10A rereplic: A quantitative high throughput screen for small molecules that induce DNA re-replication in MCF 10a normal breast cells | MCF 10A DNA re-replication, Hoechst nuclear intensity, 48 h | Potency, µM (top dose mostly 46.1 µM), for inactives: at the top dose activity, positive = re-replication, usual class: activators | 350,000 tested, 2.9% active; further: % of control where 0% means no effect; nearly all actives have a fitted effect of over 50% in size
KB-V1 cytotox: qHTS assay for MDR1-selective chemotherapeutics: Primary screen using the drug-selected MDR subline cells KB-V1; KB-V1 MDR cells viability, CellTiter-Glo, 72 h; AID 1347076, 2019; Potency, µM (series often up to 46.1 µM), most hits filed as cytotoxic; 400,000 tested, 3.4% active; further: on the % scale 0 is the no-effect control and ±100 the full control effect; nearly all actives have a fitted effect of over 60% in size
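Cytotoxicity via CellTiter-Glo luminescence after 72 h compound exposure at 37 degrees C. Cells: drug-selected KB-V1 line, DMEM phenol-red free plus 10% FBS. Compounds tested at multiple concentrations; normalized data fitted to concentration-effect curves.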
ELG1 repair inh: qHTS screen for small molecules that inhibit ELG1-dependent DNA repair in human embryonic kidney (HEK293T) cells expressing luciferase-tagged ELG1 | HEK293T ELG1-luciferase reporter, luminescence, 16 h; DNA damage induced by 5-fluorouridine | Potency, µM (highest dose often 46.1 µM), for the others: at the highest dose activity change, negative = inhibition, hits mostly inhibitors | 330,000 tested, 2.3% active; further: on the % scale 0 is the no-effect control and ±100 the full control effect; nearly all actives have a fitted effect of over 55% in size
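Step one: seed 2,000 cells per well. Step two: pin-transfer compound or DMSO alongside 5-fluorouridine. Step three: incubate 16 hr, 37 °C, 5% CO2. Step four: add ONE-Glo, wait 30 min, read luminescence.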
KB-3-1 cytotox: qHTS assay for MDR1-selective chemotherapeutics: Primary screen using the parental adenocarcinoma cell KB-3-1. KB-3-1 viability, CellTiter-Glo ATP luminescence, 72 h. Potency, µM (highest dose often 46.1 µM), hits mostly cytotoxic. AID 1347075, 2019. 400,000 tested, 1.4% active; further: on the % scale 0 is the no-effect control and ±100 the full control effect; nearly all actives have a fitted effect of over 60% in size
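KB-3-1 cells, DMEM (no phenol red) + 10% FBS; compound by pin transfer, 72 h, 37 °C. Readout: CellTiter-Glo luminescence after 10 min. Data normalized, curve-fitted.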
Starred values were filed as active, the others as inactive; [ ] = dose if it differs, or a comment. A selection: hits, their analogues and other compounds. The true share with any hit is near 8.1%. The call rests on the fitted dose curve; in most records, active means well fitted curve in the direction sought with a large enough effect; inconclusive means small, poorly fitted or top-dose-only effect, or another doubt; inactive means no such curve, though single readings can be large; an effect the other way counts as inactive or inconclusive. Potency means the concentration at half of the fitted maximal effect.

How did COC(=O)c1cccc(NC(=O)c2cc3sccc3n2C)c1 do in these assays?
SW480 rerep: -2%; MCF10A rereplic: -8%; KB-V1 cytotox: 9.2µM*; ELG1 repair inh: inconclusive; KB-3-1 cytotox: inactive

What do the screens show for `CC1CCN(S(=O)(=O)c2ccc3c(c2)c(=O)c(C(=O)NCc2ccco2)cn3C)CC1`?
SW480 rerep: 4%; MCF10A rereplic: 12%; KB-V1 cytotox: 9.2µM*; ELG1 repair inh: 18µM*; KB-3-1 cytotox: inconclusive

How did CC(=O)N(Cc1c(C)nn(-c2ccccc2)c1Cl)c1ccc(Cl)cc1 do in these assays?
SW480 rerep: -5%; MCF10A rereplic: 14%; KB-V1 cytotox: inconclusive; ELG1 repair inh: -3%; KB-3-1 cytotox: inactive

Results for COc1ccccc1NC(=O)CSc1nnc(-c2ccc(C)cc2)o1 ?
SW480 rerep: -1%; MCF10A rereplic: 5%; KB-V1 cytotox: inactive; ELG1 repair inh: inconclusive; KB-3-1 cytotox: inconclusive

What do the screens show for `O=C(N/N=C/c1cccn1-c1cccc(C(=O)O)c1)Nc1ccccc1`?
SW480 rerep: -33%; MCF10A rereplic: inconclusive; KB-V1 cytotox: inactive; ELG1 repair inh: 7%; KB-3-1 cytotox: inactive

Results for Cc1[nH]n(-c2cccc3ccccc23)c(=O)c1C=Nc1ccc2[nH]c(=O)[nH]c2c1 ?
SW480 rerep: 5%; MCF10A rereplic: -4%; KB-V1 cytotox: inactive; ELG1 repair inh: 12%; KB-3-1 cytotox: inactive

How did CN1CCN(C(=O)Nc2cccc(-c3ccccc3)c2)CC1 do in these assays?
SW480 rerep: 16µM*; MCF10A rereplic: inconclusive; KB-V1 cytotox: inactive; ELG1 repair inh: -5%; KB-3-1 cytotox: inactive

How did Cn1nc(-c2ccc(C(=O)Nc3ccc(F)cc3)cc2)c2ccccc2c1=O do in these assays?
SW480 rerep: 0%; MCF10A rereplic: 16%; KB-V1 cytotox: inconclusive; ELG1 repair inh: 7.3µM*; KB-3-1 cytotox: inactive

What do the screens show for `CCCCC(=O)Nc1cc(-c2nc3cccnc3s2)ccc1C`?
KB-V1 cytotox: inactive; KB-3-1 cytotox: inactive

What do the screens show for `Cc1cc(C(=O)N/N=C/c2ccncc2)c(C)o1`?
SW480 rerep: -5%[9.22 µM]; MCF10A rereplic: 0%; KB-V1 cytotox: inactive; ELG1 repair inh: 21%; KB-3-1 cytotox: inactive

Results for COc1ccc2nc(/N=C/c3c(C)[nH]n(-c4ccc(C)cc4)c3=O)sc2c1 ?
SW480 rerep: 1%; MCF10A rereplic: 7%; KB-V1 cytotox: 8.2µM*; ELG1 repair inh: inconclusive; KB-3-1 cytotox: inconclusive

How did NC(=O)c1nn(Cc2ccccc2)c(=O)c2ccccc12 do in these assays?
SW480 rerep: -6%; MCF10A rereplic: -1%; KB-V1 cytotox: inconclusive; ELG1 repair inh: 9%; KB-3-1 cytotox: inactive

Results for O=C(Cc1ccc(Cl)cc1)NNc1c(F)c(F)cc(F)c1F ?
SW480 rerep: -2%; MCF10A rereplic: -3%; KB-V1 cytotox: inactive; ELG1 repair inh: 3%; KB-3-1 cytotox: inactive

How did COc1ccc(NC(=O)CN(C)C(=O)c2cccc(S(=O)(=O)N3CCCc4ccccc43)c2)cc1 do in these assays?
SW480 rerep: 10%; MCF10A rereplic: 0%; KB-V1 cytotox: inactive; ELG1 repair inh: -21%; KB-3-1 cytotox: inactive

What do the screens show for `COc1ccc(C(=O)/C=C/c2ccc(OC)c(CN3CCOCC3)c2)cc1`?
SW480 rerep: inconclusive; MCF10A rereplic: inconclusive; KB-V1 cytotox: 15µM*; ELG1 repair inh: inconclusive; KB-3-1 cytotox: inconclusive

How did CCOc1c(OC)cccc1C1CC(=O)Nc2cc3c(cc21)OCCO3 (configuration not stated) do in these assays?
SW480 rerep: inconclusive; MCF10A rereplic: inconclusive; KB-V1 cytotox: inactive; ELG1 repair inh: inconclusive; KB-3-1 cytotox: inconclusive

How did COc1cc(/C=C/CO)cc(OC)c1OC/C=C(\C)CCC=C(C)C do in these assays?
SW480 rerep: -6%; MCF10A rereplic: -1%; KB-V1 cytotox: inactive; ELG1 repair inh: -5%; KB-3-1 cytotox: inactive

How did COc1ccc(-c2csc3ncnc(N4CCN(C(=O)c5ccco5)CC4)c23)cc1 do in these assays?
SW480 rerep: 4%; MCF10A rereplic: 7%; KB-V1 cytotox: inactive; ELG1 repair inh: 7.3µM*; KB-3-1 cytotox: inactive

How did COc1ccc(C(=O)c2sc(Nc3ccccc3)nc2N)cc1OC do in these assays?
SW480 rerep: inconclusive; MCF10A rereplic: inconclusive; KB-V1 cytotox: 15µM*; ELG1 repair inh: inconclusive; KB-3-1 cytotox: inconclusive

How did O=C(NCC(c1ccco1)N1CCc2ccccc2C1)c1ccc(Cl)c([N+](=O)[O-])c1 (configuration not stated) do in these assays?
SW480 rerep: 1%; MCF10A rereplic: inconclusive; KB-V1 cytotox: inactive; ELG1 repair inh: -16%; KB-3-1 cytotox: inactive

How did COc1ccccc1Nc1nc(N)nc(CSC(=S)N2CCC(C)CC2)n1 do in these assays?
SW480 rerep: -5%; MCF10A rereplic: 15%; KB-V1 cytotox: inconclusive; ELG1 repair inh: -27%; KB-3-1 cytotox: inactive

Results for O=C(c1ccc(NS(=O)(=O)c2cccc(C(F)(F)F)c2)cc1)N1CCCC1 ?
SW480 rerep: -3%; MCF10A rereplic: -1%; ELG1 repair inh: inconclusive

How did COC(=O)c1cc(-c2c(-c3cc(OC)c(OC)c(OC)c3)noc2C)cc([N+](=O)[O-])c1 do in these assays?
SW480 rerep: 27%; MCF10A rereplic: inconclusive; KB-V1 cytotox: inactive; ELG1 repair inh: inconclusive; KB-3-1 cytotox: inconclusive

How did Cc1ccn2cc(-c3cccc(S(=O)(=O)N4CCCC4)c3)nc2c1 do in these assays?
SW480 rerep: 1%; MCF10A rereplic: 10%; KB-V1 cytotox: inconclusive; ELG1 repair inh: -6%; KB-3-1 cytotox: inactive

What do the screens show for `COc1ccccc1N1CCN(C(=O)c2ccc(Cl)c(S(=O)(=O)NCc3ccco3)c2)CC1`?
SW480 rerep: inconclusive; MCF10A rereplic: inconclusive; KB-V1 cytotox: 13µM*; ELG1 repair inh: inconclusive; KB-3-1 cytotox: 7.1µM*

What do the screens show for `Cc1cc(-c2nc3cccnc3s2)ccc1NS(=O)(=O)c1ccc2c(c1)OCCO2`?
SW480 rerep: inconclusive; MCF10A rereplic: 5.2µM*; KB-V1 cytotox: inactive; ELG1 repair inh: inconclusive; KB-3-1 cytotox: inactive

What do the screens show for `CCOC(=O)C1CCN(CC(C)(C)NS(=O)(=O)c2ccc(C)cc2)CC1`?
SW480 rerep: -5%; MCF10A rereplic: 0%; KB-V1 cytotox: inactive; ELG1 repair inh: inconclusive; KB-3-1 cytotox: inactive

Results for COCCNC(=O)COc1ccccc1Cl ?
SW480 rerep: -3%; MCF10A rereplic: -10%; KB-V1 cytotox: inconclusive; ELG1 repair inh: 28%; KB-3-1 cytotox: inactive

Results for CC(C)(O)CN(C(=O)C(c1ccccc1)c1ccccc1)C1CCCCC1 ?
SW480 rerep: 11%; MCF10A rereplic: 5%; KB-V1 cytotox: 13µM*; KB-3-1 cytotox: inactive
